D1 potentiator: potentiators of human D1 dopamine receptor; P21728; HEK293 TREx D1 cells, calcium flux, dopamine EC20 potentiation; potentiation, % at 10 µM; hit rate 0.036% among 360,000; AID 504651; in the data active = potentiation above about 30%; note: 0% is about no effect
Target sequence (P21728 whole entry, looked up): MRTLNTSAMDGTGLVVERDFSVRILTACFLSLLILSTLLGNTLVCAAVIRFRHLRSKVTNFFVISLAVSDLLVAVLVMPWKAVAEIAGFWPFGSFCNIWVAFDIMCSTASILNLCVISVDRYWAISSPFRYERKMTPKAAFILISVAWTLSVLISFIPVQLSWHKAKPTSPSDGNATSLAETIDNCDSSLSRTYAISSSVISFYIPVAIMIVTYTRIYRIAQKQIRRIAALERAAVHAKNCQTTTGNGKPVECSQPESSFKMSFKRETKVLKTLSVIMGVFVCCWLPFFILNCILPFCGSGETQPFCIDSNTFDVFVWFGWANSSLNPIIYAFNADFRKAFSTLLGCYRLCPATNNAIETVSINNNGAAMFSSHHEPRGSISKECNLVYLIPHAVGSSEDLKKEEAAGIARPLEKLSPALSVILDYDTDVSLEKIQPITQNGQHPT
D1 antag: antagonists of human D1 dopamine receptor. P21728. HEK293 TREx D1 cells, calcium flux, dopamine EC80; stronger effect = lower value. activity change, negative = inhibition, % at 10 µM. hit rate 3.2% among 360,000; in the data active = activity change below about -30%; note: % is set by controls: 0 for no effect and ±100 for the full control effect
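Using tetracycline-induced force-coupled D1 Hek293 cells and a calcium dye, signals were followed for 180 s after compound, then for 180 s after EC80 dopamine, to detect inhibitors.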
TRHR enhancer: allosteric enhancers of human TRH receptor; TRHR cells, fluo-8 calcium fluorescence, EC20 TRH enhancement; hit rate 0.66% among 360,000; P34981; enhancement, % at 2 µM; in the data active = enhancement above about 30%; note: 0% is about no effect
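Enhancer read-out: after compound pinning and an initial kinetic agonist-mode read, an EC20 of TRH (10 nM final) was injected and fluo-8 calcium signal (Ex 480/Em 530) followed at 1 s/cycle for 100 cycles in TRHR-expressing cells.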
D1 agonist: agonists of human D1 dopamine receptor; hit rate 1% among 360,000; activation, % at 2 µM; P21728; AID 504660; HEK293 T-REx D1 cells, calcium flux, agonist mode; note: 0% is about no effect
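Tetracycline-induced HEK293 TREx D1 cells, force-coupled to calcium signalling, were dye-loaded with a no-wash calcium kit. Compound was pin-added after a 10 s baseline. Fluorescence was read kinetically at 1 cycle/s for 180 s, with calcium rises flagged as agonism.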
TRHR agonist: TRH receptor (human) agonism | TRHR cells, calcium flux fluo-8, FDSS agonist mode | activation, % at 2 µM | P34981 | hit rate 0.18% among 360,000 | AID 493084; note: 0% is about no effect
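TRHR-expressing cells loaded with fluo-8 calcium dye; 23 nL library compound pin-transferred, kinetic FDSS fluorescence (Ex 480/Em 530) recorded about 180 s for agonist-induced calcium release, before a 10 nM TRH EC20 addition for potentiator mode.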
* hit, by the source's call; ! = not active in a repeat. Sampled rows, rich in hits. Any-hit rate of the full collection: about 4.6%. Cut-off read from the data, not from the text of the source, unless noted: active = activation above about 30%; inactive = the rest.

SMILES | D1 potentiator | D1 antag | TRHR enhancer | D1 agonist | TRHR agonist
CSC1=NC2(CC(c3ccccc3)Oc3cc(O)ccc32)CC(C)(C)N1 (configuration not stated) | 8 | 30 | 3 | 167* | 0
O=C(NC1CCN(Cc2ccccc2)CC1)C1CCCN(S(=O)(=O)c2cccc3nonc23)C1 (configuration not stated) | -3 | -15 | 36* | 15 | 0
Cc1cccc(-c2nc(CCNC(=O)c3ccccc3Br)cs2)c1 | -6 | -39* | -7 | 3 | -1
COc1ccc(C(CCNC(C)c2ccccc2)c2ccc(F)cc2)cc1 (configuration not stated) | 4 | 0 | -3 | 56* | 2
CCOC(=O)c1c(/C=N/Nc2ccccc2)c2sc(C)cc2n1C | 10 | 8 | 1 | -1 | 0
CC(OC(=O)c1cnccn1)C(=O)Nc1nc(-c2cccc([N+](=O)[O-])c2)cs1 (configuration not stated) | -6 | -32* | -6 | 7 | -1
CCOC(=O)N/N=C\c1sccc1C | -3 | -42* | -4 | 2 | 0
CC(NC(=O)c1ccco1)c1nc(-c2ccc(Cl)cc2)no1 (configuration not stated) | -7 | -2 | 9 | 9 | 0
Cc1ccc(N2CCN(C(=O)NCc3noc4ccccc34)CC2C)cc1 (configuration not stated) | -7 | 3 | 4 | 3 | 0
COc1ccc(CC2(C)OC(c3ccccc3)=NN2C(C)=O)cc1 (configuration not stated) | -4 | -42* | -12 | 2 | 0
O=C(CSc1ccccc1F)OCC(=O)N1CCN(C(=O)c2ccco2)CC1 | 3 | -5 | 4 | 0 | 0
CCCCCc1ccc(OCCCC[n+]2cccc(C)c2)c(CCCCC)c1 | -4 | 15 | -1 | 4 | 0
COc1ccc([N+](=O)[O-])cc1NC(=O)CS(=O)(=O)c1ccc(C)cc1 | 0 | 11 | -3 | 3 | -1
Cc1ccc(S(=O)(=O)NCC(=O)NCC(=O)OCc2c(F)cccc2Cl)cc1 | -6 | -62* | 9 | 13 | -1
O=C1NCCN(Cc2ccc(F)cc2)C1=O | -1 | -41* | 2 | -2 | 1
CC(C)c1c(C(=O)N/N=C/c2ccc(C(F)(F)F)cc2)nnn1-c1nonc1N | 9 | 8 | 1 | 253* | -1
CSCCC(NC(=O)c1ccc([N+](=O)[O-])cc1Cl)C(=O)OC(C)C(=O)NCc1ccco1 (configuration not stated) | -7 | 4 | 15 | 0 | 0
O=C(COC(=O)c1c2c(nc3ccccc13)/C(=C/c1ccco1)CC2)NC1CCCC1 | -8 | -49* | 4 | 2 | 0
CCOC(=O)c1ccc(NC(=S)Nc2ccc(C)cc2)cc1 | 10 | 1 | -4 | 2 | 0
COc1ccc2c(c1)NC(c1cccnc1)=NC(c1ccc(F)cc1)=N2 | -2 | -7 | -1 | -1 | -1
COc1ccc(N2CCN(S(=O)(=O)c3ccc(OC)c(-c4noc(C)n4)c3)CC2)cc1 | 0 | 11 | -4 | 2 | -1
O=C(OCn1nnc2ccccc2c1=O)c1ccc(O)cc1 | -3 | -8 | 2 | 3 | 0
O=C(CCc1nnc2ccc(NCc3ccccc3)nn12)NCC1CCN(C2CCCC2)C1 (configuration not stated) | -6 | -84* | -1 | 0 | 0
Cc1ccc(NC(=O)c2ccc3oc(=O)c(S(=O)(=O)c4ccccc4)cc3c2)cc1C | 0 | -2 | -4 | 0 | 0
Cc1cc2nc3c(=O)[nH]c(=S)[nH]c3nc2cc1NC(=O)C(F)(F)F | 1 | 0 | 3 | 64* | 4
SMILES | D1 potentiator | D1 antag | TRHR enhancer | D1 agonist | TRHR agonist
COc1cc(/C=C2\SC(=S)N(NC(=O)c3ccccc3O)C2=O)ccc1O | -5 | -1 | 10 | 90* | -1
O=C(NCc1ccc2c(c1)OCO2)c1ccc2c(c1)N(Cc1cccc(Cl)c1)C(=O)c1ccccc1S2=O (configuration not stated) | 6 | -1 | -1 | 4 | 0
O=C(Nc1ccc(Cl)cn1)c1ccc2[nH]c(=O)c(=O)[nH]c2c1 | -2 | -30* | 0 | 1 | 0
Cc1ccc(OCC(=O)OCCN2C(=O)c3ccccc3C2=O)cc1C | 0 | 4 | -3 | 1 | 0
CCOC(=O)c1noc2ncnc(Nc3cccc(C(F)(F)F)c3)c12 | -3 | -4 | 0 | 2 | 0
COc1ccc(C2NC(=O)c3c(sc4c3CCN(C)C4)N2)cc1O (configuration not stated) | 0 | 2 | -4 | 1 | 0
CCCc1cc(C(=O)Nc2cc(Cl)ccc2O)no1 | -7 | -4 | 1 | 1 | 1
Cc1c(C(=O)N2CCOCC2)oc2c1-c1nn(CC(=O)NCc3cccc(Cl)c3)cc1CC2 | -6 | -3 | 1 | 2 | 0
COC(=O)c1ccc(OCC(O)CN2C(=O)c3ccccc3S2(=O)=O)cc1 (configuration not stated) | -2 | -40* | 0 | 6 | 0
CC1CCN(C(=O)Cn2c(=O)oc3cc(S(=O)(=O)N4CCCCC4)ccc32)CC1 | 48*! | -10 | 0 | 2 | 0
CC1(C)CC(NCCN2CCN(C3=CC(=C(C#N)C#N)CC(C)(C)C3)CC2)=CC(=C(C#N)C#N)C1 | -5 | 2 | 2 | 0 | 0
Cc1cccc(-c2nc(S(=O)(=O)c3ccccc3)c(N3CCN(c4ccccc4)CC3)o2)c1 | -1 | -21 | -6 | 2 | 0
Cc1cccc(OCc2nnc(SCC(=O)Nc3cccc(C(=O)N4CCOCC4)c3)n2C)c1C | -2 | -42* | 4 | 2 | 0
Cc1ccc(NC(=O)CN(C)C(=O)Cn2c(=O)oc3ccccc32)cc1 | -1 | -1 | 31* | 0 | 2
CSc1cccc(NC(=O)c2ccc3c(c2)c(C)c(C)n3Cc2ccc(F)cc2)c1 | -2 | 7 | 2 | 3 | 1
O=C(NCc1ccccn1)c1n[nH]c2ccccc12 | 0 | 0 | 39* | 2 | 0
Cc1cc(C(=O)CSc2nc3ccccc3[nH]2)c(C)n1CC1CCCO1 (configuration not stated) | -8 | -33* | 1 | 14 | -1
N#CC1=C2SCN(C3CCCCC3)CN2C(=O)CC1c1ccc(Cl)cc1 (configuration not stated) | -1 | -60* | 0 | 0 | 0
CCOc1ccc(CCNc2nc3c(c(=O)n(C)c(=O)n3C)n2CC)cc1OCC | -10 | -31* | -2 | 6 | -3
CC(C)OC(=O)CN1C(=O)S/C(=C/c2ccc(N3CCCCC3)o2)C1=O | -7 | 2 | 3 | 61* | 27
O=C(NCc1cccnc1)c1nc(-c2ccc(C(F)(F)F)cc2)no1 | -6 | -40* | -1 | 14 | 0
CCc1cccc(NC(=O)Cn2c(C(=O)OC)cc3sc(Cl)cc32)c1 | 0 | 0 | 0 | 0 | 0
COc1cc(OC)cc(C(=O)NC2CC3CCC(C2)N3Cc2ccco2)c1 (configuration not stated) | -11 | -35* | -3 | 0 | 0
CC(C)(C)C(O)(CC#CCN1CCCC1)c1ccccc1 (configuration not stated) | -2 | 0 | 3 | 10 | 2
